RXFP1 agonist: agonists of human relaxin receptor RXFP1; AID 2676; Potency, µM (titrated, usually from 57.5 µM), inactives show top-dose activation, actives largely listed as activators; Q9HBX9; HEK293T-RXFP1 cAMP TR-FRET, 30 min; response scale: percent of porcine relaxin response, buffer zero; actives 0.3% (n = 370,000); note: potency is the fitted concentration of half-maximal effect; % is set by controls: 0 for no effect and ±100 for the full control effect; nearly all actives have a fitted effect of over 60% in size
Target sequence (Q9HBX9 whole entry, looked up): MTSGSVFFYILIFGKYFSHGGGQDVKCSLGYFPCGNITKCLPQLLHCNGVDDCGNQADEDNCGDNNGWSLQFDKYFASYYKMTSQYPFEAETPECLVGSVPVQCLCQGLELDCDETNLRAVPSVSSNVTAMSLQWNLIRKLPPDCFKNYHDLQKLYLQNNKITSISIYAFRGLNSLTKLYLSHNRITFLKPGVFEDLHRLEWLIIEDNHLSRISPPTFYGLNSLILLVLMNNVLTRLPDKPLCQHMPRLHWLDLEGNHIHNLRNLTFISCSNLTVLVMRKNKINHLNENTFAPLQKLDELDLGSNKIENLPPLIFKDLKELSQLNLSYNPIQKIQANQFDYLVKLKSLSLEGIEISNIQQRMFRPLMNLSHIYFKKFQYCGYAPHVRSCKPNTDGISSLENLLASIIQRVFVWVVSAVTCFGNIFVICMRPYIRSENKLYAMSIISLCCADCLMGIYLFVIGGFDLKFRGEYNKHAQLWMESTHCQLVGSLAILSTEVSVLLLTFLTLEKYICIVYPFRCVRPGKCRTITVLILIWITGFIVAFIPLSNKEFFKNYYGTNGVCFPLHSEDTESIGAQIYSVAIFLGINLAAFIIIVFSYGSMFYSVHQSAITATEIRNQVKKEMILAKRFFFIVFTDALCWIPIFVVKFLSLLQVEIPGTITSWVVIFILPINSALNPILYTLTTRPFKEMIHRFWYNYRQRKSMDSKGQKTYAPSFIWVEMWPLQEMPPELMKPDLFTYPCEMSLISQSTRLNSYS
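cAMP rise read by TR-FRET after 30 min, 37C compound exposure (up to 58 uM) in RXFP1-transfected HEK293 cells with Ro 20174 present. EC50 from Hill-equation fits, with 29 nM porcine relaxin as 100% and buffer as basal.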
Giardia kill: kills Giardia lamblia; Giardia lamblia trophozoite viability; activity change, % at 7.66 µM, hits read low; actives 0.15% (n = 340,000); in the data active = activity change below about -80%; inconclusive = between about -30% and that limit;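 note: parasites exposed to compound for two days anaerobically before the ATP read; % is set by controls: 0 for no effect and ±100 for the full control effect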
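Anaerobic 48 hrs incubation at 37 deg C of 100 trophozoites/well with test compounds; ATPLite 1-Step luminescence, 15-30 min RT, reports cellular ATP as viability.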
BRCA1 expr up: increases BRCA1 expression; MCF7-BRCA1-FFLuc reporter, luminescence, 48 h; response scale: scaled: vehicle 0%, 10 µM genistein 100%; actives 1.1% (n = 380,000); Potency, µM (series often up to 46.1 µM), for inactives: top-dose activation, most hits filed as activators; note: potency is the fitted concentration of half-maximal effect; nearly all actives have a fitted effect of over 80% in size
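Cells: MCF7-BRCA1-FFLuc, 2000/well. Exposure: 48 h, 37 °C, 5% CO2. Read: luminescence, 15 min post-substrate. Controls: genistein 10 microM (maximal activation), DMSO (neutral).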
IL2 activator: IL-2 activation. IL-2 activation reporter assay, cell-based qHTS; stimulated with anti-CD3/CD4/CD28 beads; in transgenic mouse T cells. activation, % (series mostly up to about 46 µM). actives 0.065% (n = 360,000). AID 652025; in the data active = activation above about 50%; inconclusive = mostly about 30% to 49%; note: 0% is about no effect
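EGFP and DsRed fluorescence is measured by plate cytometry in unstimulated transgenic mouse T cells exposed to compound for 60 minutes, then stimulated 18 hours at 37 degrees C with anti-CD3/anti-CD4 beads plus anti-CD28.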
RXFP1 antag: blocks the human relaxin receptor RXFP1 | HEK293-RXFP1, relaxin-stimulated cAMP HTRF, 30 min; stronger effect = lower value | activity change, negative = inhibition, % at 57.5 µM | actives 0.59% (n = 350,000) | AID 1259400;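 active = activity change of -60% or lower, but not beyond a set lower limit; inconclusive = change between -60% and -40%, or beyond the set limit; inactive = change above -40%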; note: % is set by controls: 0 for no effect and ±100 for the full control effect
NPSR antagonist: blocks cAMP signaling of the human neuropeptide S receptor | Potency, µM (doses to about 38.3 µM), without a hit: top-dose activity change, negative = inhibition, usual class: inhibitors | actives 1% (n = 220,000) | CHO-NPSR cells, cAMP TR-FRET, antagonist mode; note: potency is the fitted concentration of half-maximal effect; % is set by controls: 0 for no effect and ±100 for the full control effect; nearly all actives have a fitted effect of over 50% in size
Active calls of the source: *; [ ] = remark or other dose. Shown are actives, neighbours in structure and some others; about 1.9% of the full set was active somewhere. Unless noted, calls come from the whole dose curve; as a rule, active = well fitted curve in the direction sought with a large enough effect; inconclusive = small, poorly fitted or top-dose-only effect, or another doubt; inactive = no such curve, though single readings can be large; an effect the other way counts as inactive or inconclusive.

Results for COc1ccc(-c2nn(-c3ccccc3)cc2C(=O)n2nnc3ccccc32)cc1 ?
RXFP1 agonist: 5.6%; Giardia kill: 6.5; BRCA1 expr up: -13.3%; IL2 activator: -2.9; RXFP1 antag: -3.4; NPSR antagonist: 10µM*

Results for CC(=O)n1c(C=Nc2ccc(Cl)cc2)c(O)c2ccccc21 ?
RXFP1 agonist: -2.4%; Giardia kill: 2.0; BRCA1 expr up: -18.5%; IL2 activator: 83.7*; RXFP1 antag: -19.1; NPSR antagonist: 2.6%

How did O=c1cc(-c2ccccc2F)oc2ccccc12 do in these assays?
RXFP1 agonist: 0.2%; Giardia kill: -1.0; BRCA1 expr up: 12.6µM*; IL2 activator: -0.6; RXFP1 antag: -5.6; NPSR antagonist: -7.0%[46.1 µM]

Results for Cc1onc(-c2ccccc2)c1C(=O)Nc1nnc(C(C)C)s1 ?
RXFP1 agonist: -0.1%; Giardia kill: 4.6; BRCA1 expr up: 2.2%; IL2 activator: 0.5; RXFP1 antag: 3.9

Results for NCCCN(Cc1ccccc1)c1ccc(Br)cn1 ?
Giardia kill: -28.7; BRCA1 expr up: 2.2%

What do the screens show for `CC(Oc1cccnc1[N+](=O)[O-])C(=O)Nc1cccc(Cl)c1` (configuration not stated)?
RXFP1 agonist: 1.7%; Giardia kill: -86.9*; BRCA1 expr up: -4.3%; IL2 activator: -0.6; RXFP1 antag: -96.9*

Results for COc1ccc(-c2n[nH]c(C(F)(F)F)c2-c2cc3ccccc3o2)c(O)c1 ?
RXFP1 agonist: -1.0%; Giardia kill: -7.5; BRCA1 expr up: -77.4%; IL2 activator: -2.4; RXFP1 antag: -69.3*; NPSR antagonist: -3.6%[46.1 µM]

What do the screens show for `CSc1oc(-c2ccc(F)cc2)nc1S(=O)(=O)c1ccccc1`?
RXFP1 agonist: 2.0%; Giardia kill: 15.0; BRCA1 expr up: 29.2%; IL2 activator: -0.4; RXFP1 antag: 1.5; NPSR antagonist: -34.1%

Results for Cc1ccccc1NC(=O)CSc1nc2c(c(-c3ccco3)c1C#N)CCCC2 ?
RXFP1 agonist: 26.7%; Giardia kill: 3.3; BRCA1 expr up: -2.2%; IL2 activator: 0.1; RXFP1 antag: -12.8; NPSR antagonist: 10µM*

Results for COc1ccccc1-c1nnc(C2CCN(S(=O)(=O)c3ccc(CC(C)C)cc3)CC2)o1 ?
RXFP1 agonist: -1.4%; RXFP1 antag: -17.3

What do the screens show for `COc1ccc(NC(=O)C2CCCC2)cc1`?
RXFP1 agonist: -3.6%; Giardia kill: -18.2; BRCA1 expr up: 19.7%; IL2 activator: -1.1; RXFP1 antag: 4.2

How did O=C(NCc1ccc(Cl)cc1)c1ccc(OCC2CCCO2)cc1 (configuration not stated) do in these assays?
RXFP1 agonist: 2.6%; Giardia kill: -21.4; BRCA1 expr up: -2.2%; IL2 activator: -3.2; NPSR antagonist: 5.7%

How did CCN(C(=O)Cn1c(=O)n(-c2ccccc2)c(=O)c2ccc(C(=O)NCc3ccc4c(c3)OCO4)cc21)c1cccc(C)c1 do in these assays?
RXFP1 agonist: 0.0%; BRCA1 expr up: -34.9%

How did CN(c1ccccc1)S(=O)(=O)c1ccc(NC(=O)c2ccco2)cc1 do in these assays?
RXFP1 agonist: 1.5%; Giardia kill: 4.5; BRCA1 expr up: 35.1%; IL2 activator: 1.4; RXFP1 antag: 1.6; NPSR antagonist: -10.3%

What do the screens show for `O=c1/c(=C\c2ccc(O)cc2)sc2nc(-c3ccccc3)c(-c3ccccc3)n12`?
RXFP1 agonist: 5.3%; Giardia kill: 1.4; BRCA1 expr up: 34.7%; IL2 activator: 99.4*; RXFP1 antag: 6.6; NPSR antagonist: inconclusive

What do the screens show for `COC(=O)Cc1ccc2sc(-c3ccccc3)nc2c1`?
RXFP1 agonist: -1.0%; Giardia kill: inconclusive; BRCA1 expr up: 7.08µM*; IL2 activator: -0.1; RXFP1 antag: 8.6; NPSR antagonist: -14.3%

How did Cc1ccc(Nc2nc(COC(=O)COc3ccc(C=O)cc3)cs2)cc1 do in these assays?
RXFP1 agonist: -0.8%; Giardia kill: -15.5; BRCA1 expr up: inconclusive; IL2 activator: 1.7; RXFP1 antag: -15.1; NPSR antagonist: 19.6%

How did Cc1ccccc1OCC(O)Cn1nnc2ccccc21 (configuration not stated) do in these assays?
RXFP1 agonist: 0.9%; Giardia kill: 13.3; BRCA1 expr up: 12.6µM*; IL2 activator: -4.6; RXFP1 antag: -1.8; NPSR antagonist: -2.5%[46.1 µM]

Results for CN(C(=O)c1ccccc1Cl)C1CCCCC1 ?
RXFP1 agonist: 0.4%; Giardia kill: -7.1; BRCA1 expr up: 12.9%; IL2 activator: -3.1; RXFP1 antag: -5.9; NPSR antagonist: -13.2%[46.1 µM]

Results for CC(Sc1ccccc1F)C(=O)Nc1ccc2c(c1)OCCO2 (configuration not stated) ?
Giardia kill: 4.2; BRCA1 expr up: 11.2µM*; IL2 activator: -4.5; RXFP1 antag: 1.7

What do the screens show for `N/C(=N\OC(=O)COc1ccc2ccccc2c1Br)c1cccnc1`?
RXFP1 agonist: 15.8µM*; NPSR antagonist: -30.3%

Results for COC(=O)c1ccc(-n2nnc(-c3nc(-c4ccc5c(c4)OCO5)no3)c2C)cc1 ?
RXFP1 agonist: -1.3%; RXFP1 antag: 4.4

What do the screens show for `Cc1n[nH]c(C)c1N1C(=O)c2cccc3c(N4CCCCCC4)ccc(c23)C1=O`?
RXFP1 agonist: 3.6%; Giardia kill: -11.3; BRCA1 expr up: -17.9%; IL2 activator: inconclusive; RXFP1 antag: -65.4*; NPSR antagonist: -29.0%[46.1 µM]

Results for Cc1ccc(C)c(NC(=O)Nc2ccc3c(c2)OCO3)c1 ?
RXFP1 agonist: 0.0%; Giardia kill: -21.3; BRCA1 expr up: 91.8%; IL2 activator: 0.3; RXFP1 antag: 1.1

How did O=C(CC(=O)c1cc(Cl)ccc1O)c1ccccc1 do in these assays?
RXFP1 agonist: 1.4%; Giardia kill: 2.2; BRCA1 expr up: -60.0%; IL2 activator: 0.1; RXFP1 antag: -19.6; NPSR antagonist: inconclusive

Results for O=C(CSc1ccccc1)NC1CCCCCCC1 ?
RXFP1 agonist: -1.4%; Giardia kill: -10.4; BRCA1 expr up: 10µM*; IL2 activator: -4.8; RXFP1 antag: -3.1

What do the screens show for `Cc1ccc(OCCCC(=O)Nc2nc3ccccc3[nH]2)cc1`?
RXFP1 agonist: 1.9%; Giardia kill: -1.5; BRCA1 expr up: -21.8%; IL2 activator: 0.2; RXFP1 antag: -2.7; NPSR antagonist: 1.2%

High-throughput results (PubChem BioAssay)
